High-throughput results (PubChem)
Shown are actives, neighbours in structure and some others; about 10% of the full set was active somewhere.
HEK293 tox: HEK 293 cell cytotoxicity; HEK 293 viability, ATP luminescence (CellTiter-Glo), 48-72 h; Potency, µM (highest dose often 115 µM), usual class: inhibitors; actives 6.6% (n = 94,000); AID 1345083; further: nearly all actives have a fitted effect of over 60% in size
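HEK 293 cells seeded at 250 cells/well were exposed to compound for 48 or 72 hr at 37 degree Celsius. Viability taken as ATP content by CellTiter-Glo luminescence.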
3T3 cytotox: cytotoxic compounds in NIH 3T3 cells; AID 1345082; Potency, µM (top dose mostly 96.7 µM), actives largely listed as inhibitors; actives 4.3% (n = 94,000); NIH 3T3 viability, CellTiter-Glo ATP luminescence, 48-72 h; further: nearly all actives have a fitted effect of over 55% in size
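Mouse fibroblast NIH 3T3 cells, 400 per well, received compound via pintool and were incubated for 48 or 72 hr prior to CellTiter-Glo ATP luminescence measurement.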
Luciferase inh: inhibitors of firefly (Photinus pyralis) luciferase. purified P. pyralis luciferase, luminescence, biochemical. actives 2.5% (n = 76,000). P08659. AID 1347043. Potency, µM (highest dose often 115 µM), usual class: inhibitors; further: nearly all actives have a fitted effect of over 65% in size
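Biochemical qHTS: compound (6-point titration) added to 10uM D-luciferin plus 10uM ATP in Tris acetate pH 7.5 buffer with Mg, Tween-20 and BSA, then purified enzyme at 10nM; light output imaged.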
GPT2 inhibitor: blocks human glutamate pyruvate transaminase 2; Q8TD30; Recombinant GPT2, coupled pyruvate oxidase/HRP Amplex Red fluorescence; Potency, µM (highest dose often 57.7 µM), actives largely listed as inhibitors; actives 0.25% (n = 100,000); AID 1671188; further: nearly all actives have a fitted effect of over 60% in size
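Fluorescence of coupled pyruvate oxidase/HRP/Amplex Red system (50uM Amplex, 30 min, dark) reports pyruvate formed by GPT2. Enzyme reaction: 10ng/uL GPT2, 2mM L-alanine, 250uM a-KG, 30 min room temperature, pH 7.5; 50uM AOA control.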
hNpr1 antagonist: human Npr1 receptor antagonism; HEK293 hNpr1 GloSensor cGMP, ANP-stimulated luminescence; Potency, µM (series often up to 46.3 µM), most hits filed as inhibitors; actives 1.6% (n = 76,000); AID 1347048; calls by dose curve; further: nearly all actives have a fitted effect of over 60% in size
Target sequence (P16066 whole entry, looked up): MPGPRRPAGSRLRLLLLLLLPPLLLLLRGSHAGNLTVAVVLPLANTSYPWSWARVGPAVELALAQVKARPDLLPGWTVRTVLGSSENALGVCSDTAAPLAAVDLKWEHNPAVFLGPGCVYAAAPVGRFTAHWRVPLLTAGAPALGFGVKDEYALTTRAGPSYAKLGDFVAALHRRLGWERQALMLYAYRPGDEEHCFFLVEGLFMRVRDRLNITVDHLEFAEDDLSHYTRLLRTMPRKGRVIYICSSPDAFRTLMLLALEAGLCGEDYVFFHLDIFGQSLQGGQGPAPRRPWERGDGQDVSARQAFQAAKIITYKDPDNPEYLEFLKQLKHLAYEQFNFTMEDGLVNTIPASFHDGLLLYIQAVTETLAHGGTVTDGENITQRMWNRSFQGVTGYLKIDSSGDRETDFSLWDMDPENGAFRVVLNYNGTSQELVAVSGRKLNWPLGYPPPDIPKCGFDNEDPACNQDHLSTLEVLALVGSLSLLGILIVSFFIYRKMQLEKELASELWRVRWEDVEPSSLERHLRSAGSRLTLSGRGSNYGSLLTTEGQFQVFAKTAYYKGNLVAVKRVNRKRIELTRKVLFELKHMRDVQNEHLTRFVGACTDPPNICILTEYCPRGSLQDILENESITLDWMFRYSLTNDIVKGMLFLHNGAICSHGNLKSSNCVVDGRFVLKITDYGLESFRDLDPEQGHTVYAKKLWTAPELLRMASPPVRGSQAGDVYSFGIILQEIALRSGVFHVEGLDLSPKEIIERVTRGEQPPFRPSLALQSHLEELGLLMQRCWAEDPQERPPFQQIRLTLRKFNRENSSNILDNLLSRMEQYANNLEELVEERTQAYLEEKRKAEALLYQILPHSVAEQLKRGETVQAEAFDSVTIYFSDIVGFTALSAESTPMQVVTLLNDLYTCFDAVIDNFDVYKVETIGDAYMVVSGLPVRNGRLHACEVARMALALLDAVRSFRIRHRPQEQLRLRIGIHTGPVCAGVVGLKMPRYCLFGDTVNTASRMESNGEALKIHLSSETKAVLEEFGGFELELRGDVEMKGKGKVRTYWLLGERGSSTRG
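Compound pre-incubated 30 min at room temperature on GloSensor-loaded HEK293 cells stably carrying hNpr1 and the pGS-40F cGMP biosensor. Stimulation uses hNppA at 0.1 nM final; luminescence is taken at baseline and 20 min post-agonist.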
Of the large screens only hits and unclear results are named; the others gave an inactive call; ! = not confirmed by another sample. Unless noted, the call rests on the fitted dose curve; in most records, active means well fitted curve in the direction sought with a large enough effect; inconclusive means small, poorly fitted or top-dose-only effect, or another doubt; inactive means no such curve, though single readings can be large; an effect the other way counts as inactive or inconclusive.

Cn1cccc1CN1CCC2(C1)C(=O)Nc1ccccc12 (stereo not given)	HEK293 tox inconclusive, 3T3 cytotox 100µM
Cc1cc(-c2nccc3c(=O)cc(N4CCOCC4)oc23)ccn1	3T3 cytotox 31.6µM
Cc1nn(-c2ccccc2)c2c1C(C1CC1)N(C1CCCN(C(=O)c3ccccc3)C1)C2=O (stereo not given)	HEK293 tox inconclusive (no result: Luciferase inh, GPT2 inhibitor, hNpr1 antagonist)
CNC(=O)N1CCO[C@@H](COc2ccccn2)[C@@H]1c1ccccc1	none (no result: Luciferase inh, hNpr1 antagonist)
O=C(NCc1ccc(Cl)cc1)c1noc(-c2ccc(F)cc2)n1	HEK293 tox inconclusive
O=C(NCCN1CCOCC1)[C@H]1C[C@@H](O)[C@H](O)[C@@H]2N=C(Nc3ccc(-n4cccn4)cc3)S[C@@H]21	Luciferase inh 35µM
CC(C)N1CC2CCC(C1)N2Cc1ccc(-c2ccsc2)cc1	HEK293 tox inconclusive, 3T3 cytotox inconclusive (no result: Luciferase inh, hNpr1 antagonist)
COc1cccc(-c2ccc(C(=O)N3CCC(C(=O)N4CCC(Cc5ccccc5)CC4)CC3)cc2)c1	HEK293 tox inconclusive, 3T3 cytotox inconclusive (no result: Luciferase inh, hNpr1 antagonist)
CC(C)(C)OCC(O)CN1CCC(=O)N(CC2CC2)Cc2cc(F)ccc21 (stereo not given)	HEK293 tox inconclusive (no result: Luciferase inh, GPT2 inhibitor, hNpr1 antagonist)
O=C(C[C@@H]1CCNC[C@@H]1Cc1cc(-c2ccc(F)cc2)on1)NCc1ccc2c(c1)OCO2	HEK293 tox inconclusive, 3T3 cytotox inconclusive, GPT2 inhibitor inconclusive
CN(C)C[C@@H]1CN(Cc2cccnc2)C[C@H]1NC(=O)CCn1cccn1	none
Cc1noc(-c2cn(C3CCN(C(=O)c4ccc[nH]4)C3)nn2)n1 (stereo not given)	none
CN(C)c1cc(=O)c2ccnc(-c3ccc(N4CCOCC4)cc3)c2o1	3T3 cytotox inconclusive, Luciferase inh 44.7µM
COCC(=O)Nc1ccc(-c2noc([C@@H]3CCCN3Cc3cc4ccccc4o3)n2)cn1	HEK293 tox 71µM, 3T3 cytotox inconclusive
COCC(=O)N1CCN(c2ccc3nnc(C4CC4)n3n2)CC1	none (no result: Luciferase inh, GPT2 inhibitor, hNpr1 antagonist)
O=c1n(-c2ccncc2)nc2n1CCN(Cc1ccc(OC(F)(F)F)cc1)C2	HEK293 tox 22.4µM, 3T3 cytotox inconclusive, hNpr1 antagonist inconclusive
CN(Cc1cccnc1)Cc1nc(C2(O)CCN(Cc3ccc(F)cc3)CC2)cs1	HEK293 tox inconclusive, 3T3 cytotox inconclusive, hNpr1 antagonist inconclusive
COc1ccc(-c2ccccc2C(=O)NCc2cccnc2)nn1	none (no result: Luciferase inh, GPT2 inhibitor, hNpr1 antagonist)
c1cnc2nc(-c3ccsc3)[nH]c2c1	HEK293 tox 126µM!, 3T3 cytotox inconclusive, Luciferase inh inconclusive
O=C(c1ccoc1)N1CCC2(CC1)N=C(c1cccc(Br)c1)NO2	none
CC(C)C(=O)N1Cc2ccccc2CC2(CCN(Cc3ccncc3)C2)C1 (stereo not given)	none (no result: Luciferase inh, hNpr1 antagonist)
Cc1ccc(-c2cc3c(ccn3C)c(C(=O)NCCc3cnc[nH]3)n2)cn1	HEK293 tox inconclusive, 3T3 cytotox 28.2µM
Cc1nnc(-c2cc(-c3cnn(C)c3)ccn2)n1C1CCCCC1	3T3 cytotox inconclusive
O=C(NCc1ccc(F)cc1)[C@@H]1COCC(=O)N1Cc1ccc(F)cc1	none (no result: Luciferase inh, hNpr1 antagonist)
COCCN1CCNc2nc(COc3ccc(C(C)C)cc3)n(Cc3ccccc3)c2C1=O	HEK293 tox 63.1µM, 3T3 cytotox inconclusive
Cc1ccc(C2Cn3cnc(C(=O)N4CCC(C(=O)NCc5cc(F)ccc5F)CC4)c3CO2)cc1 (stereo not given)	Luciferase inh 40µM
CN(C)CC(=O)N1Cc2ccccc2CC2(CCCN(CC3CCNC3)C2)C1 (stereo not given)	none (no result: Luciferase inh, hNpr1 antagonist)
COc1ccc(-c2ccc3ncn(C)c(=O)c3n2)cc1OC	HEK293 tox inconclusive, 3T3 cytotox 35µM
COCc1nc(CCNS(=O)(=O)c2ccc(OC)cc2)no1	none
Cc1ccc(NC(=O)CC2CCCN(c3cnn(CC4CC4)c(=O)c3)C2)cc1C (stereo not given)	HEK293 tox inconclusive, 3T3 cytotox 40µM
c1ccc(CCN2CCNc3cc(N4CCN(c5ccccn5)CC4)ncc3C2)cc1	HEK293 tox 50.1µM, 3T3 cytotox 28.2µM
COc1cc(CNC(=O)c2cccc3c2CCN3C(=O)C2CC2)cc(OC)c1	HEK293 tox 44.7µM
O=C1OC[C@@H]2CCN(Cc3ccc(Cl)cc3)Cc3ccc(F)cc3N12	HEK293 tox inconclusive, 3T3 cytotox inconclusive
O=C(c1cc(F)ccc1F)N1CCN(C(=O)c2nnn3c2COC(c2ccc(Cl)cc2)C3)CC1 (stereo not given)	HEK293 tox 35.5µM, hNpr1 antagonist inconclusive
CN1CCN(c2cc(=O)c3ccnc(Nc4ccc(F)c(Cl)c4)c3o2)CC1	HEK293 tox inconclusive, 3T3 cytotox 100µM
COc1ccc(-c2cccc(C(=O)N3CCN(c4ncccn4)CC3)c2)nn1	none (no result: Luciferase inh, GPT2 inhibitor, hNpr1 antagonist)
Cc1cc(CN(C)c2ccc(-c3nc(COc4ccccc4)no3)cn2)on1	HEK293 tox inconclusive, 3T3 cytotox inconclusive, Luciferase inh inconclusive, hNpr1 antagonist 16µM
CN1CCN(c2ccc(-c3cc4c(ccn4C)c(C(=O)NCc4cccnc4)n3)cc2)CC1	HEK293 tox 28.2µM, 3T3 cytotox inconclusive, Luciferase inh inconclusive
Cn1cc(-c2cnc(Nc3ccc(F)c(Cl)c3)c3c2CCO3)cn1	HEK293 tox inconclusive
CNC(=O)c1cc(C2CC2)nc2onc(C3CCCN(C(=O)c4cccc(Cl)c4)C3)c12 (stereo not given)	HEK293 tox inconclusive (no result: Luciferase inh, GPT2 inhibitor, hNpr1 antagonist)
CCCNc1cc(N2CCC(CCC(=O)N3CCN(c4ccc(F)cc4)CC3)CC2)ncn1	HEK293 tox inconclusive, 3T3 cytotox 20µM, Luciferase inh inconclusive, hNpr1 antagonist 11µM
COc1ccc(-c2cc(-c3c(C)noc3C)cc3c2C(=O)N(C)C3)cn1	HEK293 tox 79µM, 3T3 cytotox inconclusive, hNpr1 antagonist inconclusive
COc1ccccc1CN1CCCn2nc(C)c(-c3ccccc3[S+](C)(=O)[O-])c21	HEK293 tox 44.7µM, 3T3 cytotox 35.5µM, GPT2 inhibitor inconclusive
COc1ccc([S+](=O)([O-])c2nnn3c2nc(N2CCOCC2)c2ccccc23)cc1	3T3 cytotox inconclusive (no result: Luciferase inh, hNpr1 antagonist)
O=C(NCC1CC1)c1nc2c(o1)CCN(Cc1cccs1)CC2	HEK293 tox inconclusive, Luciferase inh 71µM
